The values that follow come from PubChem BioAssay.

As usually defined, the inhibition is the relative decrease from the control value, in per cent.

Activity calls are given as the source filed them.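 How the source made its calls, unless noted: active means inhibition above the screen-wide mean plus 3 SD, about 51%; inactive means the rest.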

A short description of test [1]: reduced mouse 2C T cell binding to pMHC/ICAM-1 vesicles – MLPCN validation set, flow cytometry, LFA-1/ICAM-1 modulator project, pilot screen (AID 2523;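 active means response below a set limit, under 55% cells CD8-positive and vesicle-bound, and CD8 cells' 90th-percentile brightness under 279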;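 on vesicle binding response: mean PE anti-B7-1 fluorescence of CD8+ cells relative to row control; 100% = QL9-loaded vesicles with DMSO vehicle in the same plate row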). Conditions: 2C mouse CD8+ T cells, at 7 µM, stronger effect = lower value; double positive events: measured here: CD8+/vesicle+ event percentage. (In general: In flow cytometry, cells or beads pass a laser one at a time.)
The target in test [2] is Integrin beta-1 (Homo sapiens) + Integrin alpha-4 (Homo sapiens) (UniProt P13612+P05556). Description: alpha4beta1 integrin LIBS antibody binding reduction – U937 cells, HUTS-21 mAb, flow cytometry, validation set, VLA-4 allosteric modulator project, pilot screen (AID 2674;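 active means inhibition above 50%, about 3 SD of the validation set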;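 further: antibody binding induced by the VLA-4 ligand LDV present at three times its Kd; 0% = LDV ligand with antibody and no compound and 100% = antibody without LDV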). As to conditions: HUTS-21 LIBS mAb binding, at 6.7 µM, stronger effect = higher value, binding induced by LDV ligand.
Integrin beta-1 (Homo sapiens) + Integrin alpha-4 (Homo sapiens), sequence (P05556 whole entry, looked up): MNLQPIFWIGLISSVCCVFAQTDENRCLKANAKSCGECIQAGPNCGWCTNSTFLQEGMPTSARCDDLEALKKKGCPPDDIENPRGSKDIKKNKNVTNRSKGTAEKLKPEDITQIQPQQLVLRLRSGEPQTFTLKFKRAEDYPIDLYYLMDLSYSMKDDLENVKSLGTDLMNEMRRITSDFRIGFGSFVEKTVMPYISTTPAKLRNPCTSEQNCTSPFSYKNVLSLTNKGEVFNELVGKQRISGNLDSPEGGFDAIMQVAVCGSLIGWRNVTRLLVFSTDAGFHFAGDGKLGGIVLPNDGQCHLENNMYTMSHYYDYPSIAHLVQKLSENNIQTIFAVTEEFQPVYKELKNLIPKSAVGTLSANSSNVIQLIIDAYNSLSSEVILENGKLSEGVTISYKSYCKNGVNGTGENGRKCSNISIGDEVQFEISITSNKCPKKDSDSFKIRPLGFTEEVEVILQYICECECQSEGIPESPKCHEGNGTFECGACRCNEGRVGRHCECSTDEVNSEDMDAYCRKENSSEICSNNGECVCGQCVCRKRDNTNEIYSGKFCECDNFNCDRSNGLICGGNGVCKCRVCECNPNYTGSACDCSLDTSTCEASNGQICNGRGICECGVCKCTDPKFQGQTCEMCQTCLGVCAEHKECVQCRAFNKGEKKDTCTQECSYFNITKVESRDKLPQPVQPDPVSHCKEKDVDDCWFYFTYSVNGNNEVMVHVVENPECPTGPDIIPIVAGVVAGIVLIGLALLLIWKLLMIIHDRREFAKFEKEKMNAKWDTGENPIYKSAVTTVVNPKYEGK
Integrin beta-1 (Homo sapiens) + Integrin alpha-4 (Homo sapiens), sequence (P13612 whole entry, looked up): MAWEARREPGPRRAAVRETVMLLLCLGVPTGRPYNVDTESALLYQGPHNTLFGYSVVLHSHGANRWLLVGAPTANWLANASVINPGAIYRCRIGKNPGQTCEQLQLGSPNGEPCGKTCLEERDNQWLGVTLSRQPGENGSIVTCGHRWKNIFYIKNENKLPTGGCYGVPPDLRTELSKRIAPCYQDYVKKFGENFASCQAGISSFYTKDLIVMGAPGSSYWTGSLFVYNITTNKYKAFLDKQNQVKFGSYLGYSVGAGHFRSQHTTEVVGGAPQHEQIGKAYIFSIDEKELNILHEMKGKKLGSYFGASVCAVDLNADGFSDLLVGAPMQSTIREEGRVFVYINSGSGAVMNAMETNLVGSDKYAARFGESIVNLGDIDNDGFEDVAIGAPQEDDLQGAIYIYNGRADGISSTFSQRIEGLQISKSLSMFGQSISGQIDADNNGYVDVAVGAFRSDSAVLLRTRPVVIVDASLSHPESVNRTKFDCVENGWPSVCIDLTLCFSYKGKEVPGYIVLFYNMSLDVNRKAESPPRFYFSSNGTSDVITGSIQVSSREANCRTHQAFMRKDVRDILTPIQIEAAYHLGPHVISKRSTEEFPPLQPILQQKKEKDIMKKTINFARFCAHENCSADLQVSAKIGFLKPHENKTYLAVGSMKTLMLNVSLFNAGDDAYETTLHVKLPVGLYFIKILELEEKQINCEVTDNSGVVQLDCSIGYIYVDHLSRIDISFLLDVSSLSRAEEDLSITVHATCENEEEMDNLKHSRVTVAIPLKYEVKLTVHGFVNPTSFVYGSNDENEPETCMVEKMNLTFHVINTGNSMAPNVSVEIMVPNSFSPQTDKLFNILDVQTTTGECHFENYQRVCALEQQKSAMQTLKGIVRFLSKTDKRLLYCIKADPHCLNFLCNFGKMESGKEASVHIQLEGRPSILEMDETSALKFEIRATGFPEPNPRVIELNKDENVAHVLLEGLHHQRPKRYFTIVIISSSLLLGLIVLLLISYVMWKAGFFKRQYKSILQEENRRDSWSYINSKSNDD

Test [3] can be described thus: calorie-restriction mimetic ROS inhibitors, yeast – validation compound set, pilot screen (AID 2706;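 active means superoxide response below 65% of plate, a cut near 3 SD across the whole screen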;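 further: yeast exposed to compound for one week at 30 degrees C before staining; 100% = mean of all compound wells on the same plate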). Conditions: S. cerevisiae aging, superoxide DHE fluorescence; at 10 µM, stronger effect = lower value.
Test [4] concerns the target Beta-adrenergic receptor kinase 1 (Homo sapiens) (UniProt P25098). Description: GRK2 binders displacing RNA aptamer, biochemical, validation, human GRK2, bead flow cytometry (AID 488806;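 active means aptamer binding inhibition above 30%, about 3 SD of noise from non-fluorescent compounds; inactive means inhibition at or below 30%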). Conditions: bead-bound GRK2, FAM-aptamer displacement, at 10 µM, stronger effect = higher value.
Test [5] deals with Beta-2 adrenergic receptor (Homo sapiens) (UniProt P07550). The test is described as follows: agonist-induced loss of surface beta2AR – cell-based, FAP fluorogen, flow cytometry, validation set, pilot screen (AID 504459;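 active means percent response above 42, roughly 3 SD of non-fluorescent test compounds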;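 further: agonist-driven loss of surface beta2AR via internalization measured by FAP dye flow cytometry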). Conditions: Am2.2-beta2AR cells, at 10 µM, stronger effect = higher value.
Beta-2 adrenergic receptor (Homo sapiens), sequence (P07550 whole entry, looked up): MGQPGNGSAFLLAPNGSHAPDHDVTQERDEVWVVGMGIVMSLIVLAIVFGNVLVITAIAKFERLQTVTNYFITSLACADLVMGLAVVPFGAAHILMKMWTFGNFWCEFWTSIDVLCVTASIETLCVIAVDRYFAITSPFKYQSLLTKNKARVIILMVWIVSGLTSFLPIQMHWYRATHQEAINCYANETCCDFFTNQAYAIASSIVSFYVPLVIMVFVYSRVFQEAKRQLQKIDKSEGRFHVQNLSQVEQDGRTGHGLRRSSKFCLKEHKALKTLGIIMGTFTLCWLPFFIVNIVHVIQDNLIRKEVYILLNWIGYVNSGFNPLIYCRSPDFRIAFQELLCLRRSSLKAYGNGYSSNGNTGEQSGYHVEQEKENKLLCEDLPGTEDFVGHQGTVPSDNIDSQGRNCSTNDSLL
The target of test [6] is AP-2 complex subunit beta (Homo sapiens) (UniProt P63010). The test is described as follows: beta-arrestin/AP2 interaction blockers – biochemical, validation set, GST-AP2 beads, flow cytometry, pilot screen (AID 504541;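 active means inhibition above 54%, about 3 SD of non-fluorescent compounds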;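 further: AP2 carries R879A mutation and is captured from E. coli lysate; bead-bound FITC arrestin peptide fluorescence measuring arrestin peptide binding to AP2; 0% = DMSO wells and 100% = excess unlabeled arrestin peptide control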). As to conditions: FITC arrestin peptide, at 10 µM, stronger effect = higher value, AP2 beta2 appendage fragment, R879A mutant.
AP-2 complex subunit beta (Homo sapiens), sequence (P63010 whole entry, looked up, the tested form may be a part, one chain of several): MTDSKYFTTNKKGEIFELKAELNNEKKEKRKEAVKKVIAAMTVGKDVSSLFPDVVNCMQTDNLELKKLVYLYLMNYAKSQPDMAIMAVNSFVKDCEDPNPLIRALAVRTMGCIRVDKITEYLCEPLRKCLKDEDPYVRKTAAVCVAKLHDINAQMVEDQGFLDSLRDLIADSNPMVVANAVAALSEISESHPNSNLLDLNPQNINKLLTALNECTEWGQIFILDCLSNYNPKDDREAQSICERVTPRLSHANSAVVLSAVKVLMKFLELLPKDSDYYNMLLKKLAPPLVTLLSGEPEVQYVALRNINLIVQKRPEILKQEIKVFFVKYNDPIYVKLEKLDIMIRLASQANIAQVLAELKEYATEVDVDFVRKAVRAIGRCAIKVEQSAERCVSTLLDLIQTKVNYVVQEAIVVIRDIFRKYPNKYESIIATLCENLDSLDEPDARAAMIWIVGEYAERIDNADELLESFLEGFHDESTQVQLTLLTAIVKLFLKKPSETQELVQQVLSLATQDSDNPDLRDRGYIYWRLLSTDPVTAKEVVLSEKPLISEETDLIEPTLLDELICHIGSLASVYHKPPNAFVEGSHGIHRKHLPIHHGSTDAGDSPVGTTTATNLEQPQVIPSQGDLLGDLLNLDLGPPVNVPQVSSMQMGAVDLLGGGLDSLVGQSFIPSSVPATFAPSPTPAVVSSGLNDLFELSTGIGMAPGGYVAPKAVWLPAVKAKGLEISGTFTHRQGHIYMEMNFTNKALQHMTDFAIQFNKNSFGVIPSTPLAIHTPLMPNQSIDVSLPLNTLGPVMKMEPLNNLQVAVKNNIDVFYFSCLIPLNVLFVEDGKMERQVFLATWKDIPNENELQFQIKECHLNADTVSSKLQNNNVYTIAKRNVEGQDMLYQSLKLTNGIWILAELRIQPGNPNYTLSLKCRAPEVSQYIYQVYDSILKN
Test [7] in a line: cytosolic pH regulators acting via V-ATPase – S. cerevisiae, pHLuorin, HTS validation (AID 504600; in the data active means response above about 15%;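 further: plate controls were DMSO for no effect and reference compound for full effect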). Conditions: V-ATPase proton transport, at 10 µM, stronger effect = higher value.
Test [8] has as its system anti-desmoglein-3 scFv antibody binding to human DSG3. The test is described as follows: blockers of pathogenic pemphigus antibody–desmoglein-3 binding – biochemical, validation compound set, bead-based, flow cytometry, pilot screen (AID 588368;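 active means binding below the plate cutoff, the plate median minus 3 SD, with a reading above zero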;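 further: signal is the median channel fluorescence of bead-bound GFP antibody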). As to conditions: Protein G beads, DSG3-Fc, scFv-GFP binding, at 10 µM, stronger effect = lower value.
Test [9] can be described thus: Nile Red efflux blockade in pump-expressing yeast – validation compound set, multiplex, phenotypic, pilot screen (AID 588506;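 active means efflux inhibition above 0.42, the validation set average plus 4 SD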;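 further: Nile Red retained in cells so higher fluorescence means more efflux inhibition; 0 = negative control wells and 1 = enniatin B 25 µM full block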). As to conditions: S. cerevisiae pump-expressing triplex, Nile Red efflux flow cytometry; at 10 µM; stronger effect = higher value; the pumps come from Candida albicans.
The target of test [10] is ATP-binding cassette sub-family B member 6 (Homo sapiens) (UniProt Q9NP58). Description: blockers of ABCB6-driven porphyrin uptake – K562-ABCB6 cells, flow cytometry, validation set, pilot screen (AID 588550).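 Further: 0% = DMSO wells and 100% = benzethonium chloride 70 µM positive control.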 As to conditions: K562-ABCB6 porphyrin accumulation, 1 h, at 10 µM, stronger effect = higher value.
ATP-binding cassette sub-family B member 6 (Homo sapiens), sequence (Q9NP58 whole entry, looked up): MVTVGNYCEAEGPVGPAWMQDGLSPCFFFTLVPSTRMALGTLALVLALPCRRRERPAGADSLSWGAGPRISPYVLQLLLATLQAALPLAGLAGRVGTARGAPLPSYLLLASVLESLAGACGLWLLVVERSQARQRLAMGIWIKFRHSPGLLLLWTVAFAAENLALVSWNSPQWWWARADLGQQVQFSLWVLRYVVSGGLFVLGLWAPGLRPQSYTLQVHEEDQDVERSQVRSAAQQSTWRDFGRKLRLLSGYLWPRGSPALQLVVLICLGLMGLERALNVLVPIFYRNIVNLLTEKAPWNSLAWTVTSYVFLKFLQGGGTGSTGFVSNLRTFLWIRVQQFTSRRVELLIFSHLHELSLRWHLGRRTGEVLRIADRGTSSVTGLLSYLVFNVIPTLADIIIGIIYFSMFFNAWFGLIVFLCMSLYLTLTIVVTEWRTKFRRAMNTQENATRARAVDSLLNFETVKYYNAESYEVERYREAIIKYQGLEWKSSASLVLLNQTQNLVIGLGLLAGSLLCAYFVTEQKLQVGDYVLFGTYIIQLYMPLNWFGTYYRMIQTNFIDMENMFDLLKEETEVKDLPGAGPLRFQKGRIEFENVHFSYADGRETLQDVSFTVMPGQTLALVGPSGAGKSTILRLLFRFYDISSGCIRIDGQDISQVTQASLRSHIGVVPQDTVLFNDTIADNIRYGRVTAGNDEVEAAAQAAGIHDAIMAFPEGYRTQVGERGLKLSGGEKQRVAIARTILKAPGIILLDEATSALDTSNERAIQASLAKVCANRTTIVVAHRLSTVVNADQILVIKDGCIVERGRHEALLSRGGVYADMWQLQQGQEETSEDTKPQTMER
The nature of test [11]: AML differentiation inducers, ER-HoxA9 marrow cells – cell-based, GFP/MAC1 double positive, flow cytometry, validation set, primary screen (AID 588685;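 active means differentiation response of at least 50%, scaled between solvent and reference control, from cells with both markers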;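 further: compound exposure lasts four days before antibody staining and flow analysis; 0% = DMSO wells and 100% = 5 µM fulvestrant positive control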). As to conditions: stronger effect = higher value, normalized: vehicle 0, fulvestrant 100.

Beta-adrenergic receptor kinase 1 (Homo sapiens), sequence (P25098 whole entry, looked up): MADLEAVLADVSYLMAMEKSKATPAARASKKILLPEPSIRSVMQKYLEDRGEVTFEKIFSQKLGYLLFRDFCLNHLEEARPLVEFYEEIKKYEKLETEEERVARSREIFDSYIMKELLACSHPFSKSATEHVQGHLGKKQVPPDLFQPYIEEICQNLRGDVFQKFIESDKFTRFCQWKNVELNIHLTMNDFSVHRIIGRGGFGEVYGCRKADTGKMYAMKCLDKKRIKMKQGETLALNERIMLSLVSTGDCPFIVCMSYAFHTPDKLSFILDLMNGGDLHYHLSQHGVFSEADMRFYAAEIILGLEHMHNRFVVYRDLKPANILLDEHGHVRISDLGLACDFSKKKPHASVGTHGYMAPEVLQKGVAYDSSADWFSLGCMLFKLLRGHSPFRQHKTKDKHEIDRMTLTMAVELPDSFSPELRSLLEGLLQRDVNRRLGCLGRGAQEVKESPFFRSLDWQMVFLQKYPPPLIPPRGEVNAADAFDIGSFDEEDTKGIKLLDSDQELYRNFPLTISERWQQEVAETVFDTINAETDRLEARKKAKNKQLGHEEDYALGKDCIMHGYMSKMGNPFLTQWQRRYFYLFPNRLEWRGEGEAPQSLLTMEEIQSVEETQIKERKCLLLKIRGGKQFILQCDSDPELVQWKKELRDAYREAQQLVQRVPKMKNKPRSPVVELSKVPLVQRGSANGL

Regarding `Fc1cccc(Cc2noc(CN3CCN(c4cnccn4)CC3)n2)c1`, the double positive events in [1] amounted to 56.6%. The vesicle binding response in test [1] is 45.8% (inactive). Further, the inhibition was -3.57% (inactive) in [2], 56.4% (active) in [6] and 0% (inactive) in test [10]. In addition, the superoxide response (% of plate) in test [3] was 108% (inactive). Besides, the aptamer binding inhibition in test [4] is -1% (inactive). Besides, the response is -4.45% (inactive) in test [5] and -3.37% (inactive) in test [7]. In addition, the binding (% of control) in test [8] is 97.4% (inactive). Further, the efflux inhibition (fraction of control) in [9] is 0.11 (inactive). Besides, in test [11], the differentiation response is 41.3% (inactive).
`COc1cc2c(cc1O)CC[C@@H]1[C@@H]2CC[C@]2(C)[C@@H](O)CC[C@@H]12` had a double positive events in [1] of 58.8%. In addition, in [1], the vesicle binding response was 139% (inactive). Also, the inhibition is 44.9% (inactive) in test [2], -5.34% (inactive) in [6] and -1% (inactive) in [10]. In addition, the superoxide response (% of plate) in test [3] is 112% (inactive). Further, the aptamer binding inhibition in [4] was -7% (inactive). In addition, the response in test [5] is -10.9% (inactive); in test [7], -4.33% (inactive). In addition, the binding (% of control) in test [8] was 106% (inactive). Moreover, the efflux inhibition (fraction of control) in test [9] was 0.04 (inactive). For the same compound, the differentiation response in test [11] was -9.91% (inactive).
In the case of `O=C1Nc2ccc3sc4ccccc4c3c2C1=O`, in test [1], the double positive events stood at 62%. Also, in test [1], the vesicle binding response is 162% (inactive). The inhibition in test [2] is 9.63% (inactive); in [6], -0.66% (inactive); in test [10] it was -15% (inactive). Also, the superoxide response (% of plate) in test [3] was 111% (inactive). Besides, the aptamer binding inhibition in test [4] is 1% (inactive). The response in test [5] was 3.08% (inactive); in test [7], -7.6% (inactive). Also, in test [8], the binding (% of control) is 102% (inactive). Also, in [9], the efflux inhibition (fraction of control) is -0.19 (inactive). For the same compound, the differentiation response in test [11] is -0.18% (inactive).
In test [1], `Cn1c2[n+](c3ccc(Cl)cc3c1=O)Cc1ccccc1-2` displayed a double positive events of 69%. For the same compound, the vesicle binding response in [1] was 278% (inactive). For the same compound, the inhibition was -13% (inactive) in [2], 1.06% (inactive) in test [6] and 10% (inactive) in [10]. The superoxide response (% of plate) in test [3] is 97.2% (inactive). For the same compound, in test [4], the aptamer binding inhibition was 1% (inactive). Moreover, the response is -8.51% (inactive) in test [5] and 7.46% (inactive) in test [7]. Further, the binding (% of control) in test [8] was 107% (inactive). Also, in test [9], the efflux inhibition (fraction of control) was 0.21 (inactive). For the same compound, in test [11], the differentiation response is 20.6% (inactive).
The compound `CCOc1ccccc1Oc1coc2cc(OCC(=O)O)ccc2c1=O` returned a double positive events in test [1] of 63.5%. In test [1], the vesicle binding response was 156% (inactive). Also, the inhibition in [2] was 1.44% (inactive); in test [6], -11% (inactive); in test [10] it was -2% (inactive). For the same compound, in test [3], the superoxide response (% of plate) is 111% (inactive). Besides, the aptamer binding inhibition in test [4] is 10% (inactive). Moreover, the response was -21.7% (inactive) in test [5] and 5.03% (inactive) in [7]. The binding (% of control) in test [8] was 106% (inactive). Moreover, in test [9], the efflux inhibition (fraction of control) is -0.09 (inactive). The differentiation response in test [11] was -8.93% (inactive).
The compound `CC(C)COc1ccc(Cc2cnc(N)nc2N)cc1` returned a double positive events in test [1] of 63.9%. Further, in [1], the vesicle binding response was 226% (inactive). For the same compound, the inhibition in test [2] is 3.67% (inactive); in [6], 59.5% (active); in [10], 0% (inactive). The superoxide response (% of plate) in test [3] was 97.9% (inactive). The aptamer binding inhibition in test [4] is 0% (inactive). Also, the response in test [5] was 5.88% (inactive); in [7] it was -3.28% (inactive). Further, the binding (% of control) in test [8] is 95.5% (inactive). Moreover, the efflux inhibition (fraction of control) in test [9] is 0.05 (inactive). Moreover, the differentiation response in test [11] was 76% (active).
On to `COc1cc2c3c(c1)C1(C(=O)N3C(C)(C)C=C2C)C(C#N)=C(N)Oc2cc(C)oc(=O)c21` (stereo not drawn), for which, in test [1], the double positive events came to 60.1%. For the same compound, the vesicle binding response in [1] was 172% (inactive). Besides, the inhibition was 2.3% (inactive) in [2], -6.4% (inactive) in test [6] and 5% (inactive) in test [10]. For the same compound, in test [3], the superoxide response (% of plate) is 96.8% (inactive). Further, the aptamer binding inhibition in test [4] is -1% (inactive). The response in [5] was -71.3% (inactive); in test [7], -0.54% (inactive). In addition, the binding (% of control) in [8] was 110% (inactive). Besides, in [9], the efflux inhibition (fraction of control) is 0.4 (inactive). Also, the differentiation response in test [11] is 79.2% (active).
In the case of `Fc1cc(F)cc(NC(=S)NCCCN2CCOCC2)c1`, the double positive events in [1] came to 59.3%. The vesicle binding response in test [1] is 214% (inactive). In addition, the results for the inhibition in [2], in test [6] and in test [10] were 5.69% (inactive), -3.24% (inactive) and 2% (inactive), respectively. In addition, in test [3], the superoxide response (% of plate) was 80.8% (inactive). Besides, in test [4], the aptamer binding inhibition is -5% (inactive). Moreover, the results for the response in [5] and in test [7] were -24.3% (inactive) and 4.35% (inactive), respectively. Further, the binding (% of control) in test [8] was 107% (inactive). Moreover, the efflux inhibition (fraction of control) in test [9] is -0.13 (inactive). Besides, the differentiation response in [11] was 0.92% (inactive).
Consider `COc1cc2c(cc1O)CCN(C(=O)c1ccco1)C2C` (stereo not drawn), for which, in test [1], the double positive events came to 59.4%. For the same compound, the vesicle binding response in test [1] is 242% (inactive). Further, the inhibition in test [2] was 5.03% (inactive); in [6], 14.6% (inactive); in [10], 4% (inactive). The superoxide response (% of plate) in test [3] is 98.4% (inactive). Further, the aptamer binding inhibition in test [4] was -1% (inactive). Further, the response in test [5] was 0.24% (inactive); in test [7] it was 0.13% (inactive). Also, in [8], the binding (% of control) was 97.4% (inactive). Besides, the efflux inhibition (fraction of control) in [9] was 0.22 (inactive). In addition, the differentiation response in test [11] was 8.8% (inactive).
